# Results published in the supplement of paper PMC4723716.
# ± gives the uncertainty stated by the source. Whole data set: some 9,900 compounds, median “viability index relative to DMSO control” near 1, cut for the lowest 2% near 0.85. What follows is part of a selection rich in the lowest values, with near analogues and random picks from the rest.
# System: Plasmodium falciparum NF54 stage V gametocytes
# Test: viability index relative to DMSO control (fraction); higher = less gametocyte killing
# Conditions: 2.5 µM, incubation time: 72 h
# Experimental: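 Broad DOS informer set and blood-stage-active DOS compounds screened in duplicate at 2.5 µM against P. falciparum NF54 stage V gametocytes with the serum-free one-step SaLSSA (1536-well): 72 h at 37 °C under low oxygen, then saponin lysis and MitoTracker Red CMXRos staining, with high-content imaging. Viability index = viable-object count divided by the plate mean of DMSO wells (0 = killed, about 1 = inactive).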
# [1] = library set: Broad Institute DOS
# [2] = library set: Broad Institute Blood Stage
SMILES,viability index [1],viability index [2]
O=C(Nc1cccc(F)c1)N1CCCCN2[C@@H](CO)[C@@H](c3ccc(C#Cc4cccnc4)cc3)[C@@H]2C1,0.979 ± 0.089,–
N#C[C@@H]1[C@H](c2ccccc2-c2cccc(F)c2)[C@@H](CO)N1C(=O)c1cccnc1,1.09 ± 0.063,–
N#C[C@H]1[C@H](c2ccccc2C2=CCCCC2)[C@H](CO)N1S(=O)(=O)c1ccccc1,1.14 ± 0.019,–
C[C@@H]1CN([C@H](C)CO)C(=O)Cc2cc(NC(=O)Nc3ccc(F)cc3)ccc2O[C@H]1CN(C)S(C)(=O)=O,0.939 ± 0.16,–
CCCN1[C@H](CO)[C@H](c2ccc(C#Cc3ccccc3)cc2)[C@@H]1CNC1CCCC1,0.914 ± 0.021,–
COc1cccc(S(=O)(=O)N(C)C[C@H]2OCc3ccccc3-c3c(n(C)c4ccccc34)C(=O)N([C@H](C)CO)C[C@@H]2C)c1,0.975 ± 0.027,–
COc1ccc(-c2ccc3c(c2)[C@@H]2[C@@H](CCN2C(=O)c2cccc(F)c2)[C@@H](CO)N3)cc1,0.996 ± 0.08,–
C[C@H](CO)N1C[C@H](C)[C@H](CN(C)C(=O)C2CCCCC2)Oc2ncc(C#Cc3cccc(F)c3)cc2C1=O,–,0.62 ± 0.074
CC(C)(C)S(=O)N1Cc2cc(C(=O)N3CCN(Cc4ccccc4)CC3)nc(-c3cccc(-c4cc5ccccc5o4)c3)c2[C@H]1CCO (some centres not stated),0.7362 ± 0.0068,–
Cc1ccccc1-c1ccc([C@H]2[C@H](CO)N3CCCCN(S(=O)(=O)Cc4ccccc4)C[C@@H]23)cc1,0.924 ± 0.034,–
COc1ccc([C@H]2C/C=C/C[C@H](C)Oc3ccccc3C(=O)N(C)[C@@H](Cc3ccccc3)C(=O)N2)c(OC)c1.COc1ccc([C@H]2C/C=C\C[C@H](C)Oc3ccccc3C(=O)N(C)[C@@H](Cc3ccccc3)C(=O)N2)c(OC)c1,0.861 ± 0.046,–
CC(C)NC(=O)Nc1cccc2c1O[C@H](CN(C)C(=O)Nc1ccccc1)[C@H](C)CN([C@H](C)CO)C2=O,1.03 ± 0.09,–
COc1ccc2c3c([nH]c2c1)[C@H](CO)N(Cc1ccc(Cl)cc1)C[C@]31CCN(Cc2nccs2)CC1,0.884 ± 0.047,–
N#Cc1cccc(-c2ccc3c(c2)[C@@H]2[C@@H](CCN2S(=O)(=O)c2ccc(F)cc2)[C@@H](CO)N3)c1,0.855 ± 0.011,–
CO[C@H]1CN(C)C(=O)c2cc(NS(=O)(=O)CC(F)(F)F)ccc2OC[C@@H](C)NC[C@H]1C,1.07 ± 0.0046,–
CC(C)(C)S(=O)N1Cc2cc(C(=O)O)nc(-c3cccc(-c4cc5ccccc5o4)c3)c2[C@@H]1CCO (some centres not stated),1.03 ± 0.023,–
Cc1noc(C)c1S(=O)(=O)Nc1ccc2c(c1)CC(=O)N([C@H](C)CO)C[C@H](C)[C@H](CN(C)Cc1ccc(Oc3ccccc3)cc1)O2,0.981 ± 0.01,–
COc1ccc2c3c([C@@H](CO)N(C)C[C@]33CCN(CC3)C(=O)CN3CCOCC3)n(C)c2c1,0.9699 ± 0.0061,–
CN(C)C(=O)c1cccc(-c2ccc([C@@H]3[C@@H]4CN(Cc5ccccc5F)C[C@H]3N4)cc2)c1,0.977 ± 0.016,–
COc1ccc2c3c([C@@H](CO)NC[C@]33CN(Cc4ccc(cc4)-c4ccccn4)C3)n(C)c2c1,0.997 ± 0.019,–
CCC(=O)N1CC2(C1)[C@@H](c1ccc(-c3cccc(C)c3)cc1)[C@@H](CO)N2S(C)(=O)=O,1.057 ± 0.0069,–
COc1ccc(CN(C)C[C@@H]2OCc3cnnn3CCCC(=O)N([C@H](C)CO)C[C@@H]2C)cc1,0.963 ± 0.038,–
CN(C)C(=O)c1cccc(-c2ccc3c(c2)[C@@H]2[C@@H](CCN2Cc2nccs2)[C@@H](CO)N3)c1,0.785 ± 0.07,–
Cc1noc(C)c1C(=O)N(C)C[C@H]1OCc2ccccc2-c2ccccc2C(=O)N([C@@H](C)CO)C[C@@H]1C,1.01 ± 0.065,–

SMILES,viability index [1],viability index [2]
O=C(Nc1cccc(F)c1)N1CCCCN2[C@H](CO)[C@@H](c3ccc(C#Cc4cccnc4)cc3)[C@H]2C1,0.8437 ± 0.0061,–
C[C@@H]1CCCCO[C@@H](CN(C)CC2CCCCC2)[C@H](C)CN([C@@H](C)CO)C(=O)c2cc(NS(C)(=O)=O)ccc2O1,1.08 ± 0.061,–
C[C@@H]1CN([C@@H](C)CO)C(=O)c2c(c3ccccc3n2C)-c2ccccc2CO[C@@H]1CN(C)C(=O)Nc1ccccc1C(F)(F)F,0.955 ± 0.039,–
COc1cccc(S(=O)(=O)N(C)C[C@H]2OCc3ccccc3-c3c(n(C)c4ccccc34)C(=O)N([C@H](C)CO)C[C@H]2C)c1,0.952 ± 0.034,–
C[C@@H]1CCCCO[C@@H](CN(C)S(=O)(=O)c2ccc(F)cc2)[C@H](C)CN([C@@H](C)CO)C(=O)c2cc(N(C)C)ccc2O1,1.05 ± 0.092,–
O=C(CC1CC1)N1CC2(C1)[C@@H](c1ccccc1)[C@H](CO)N2C(=O)c1ccccn1,1 ± 0.013,–
O=C(C[C@H]1CC[C@@H]2[C@H](COC[C@@H](O)CN2CCc2ccccc2)O1)NCCCN1CCOCC1,1.07 ± 0.054,–
O=S(=O)(c1ccccc1)N1CCCCN2[C@H](CO)[C@H](c3ccc(C#CC4CCCC4)cc3)[C@H]2C1,0.8253 ± 0.0077,–
O=C(Nc1ccccc1)N1CC(=O)N2[C@H](CO)[C@@H](c3ccc(C#CC4CCCCC4)cc3)[C@@H]2C1,1.04 ± 0.086,–
Cc1ccc(S(=O)(=O)N(C)C[C@@H]2Oc3cc(C#CC4CCCC4)ccc3S(=O)(=O)N([C@H](C)CO)C[C@@H]2C)cc1,0.943 ± 0.17,–
COc1ccc(-c2ccc([C@@H]3[C@@H]4CN(S(=O)(=O)c5ccccc5C)C[C@H]3N4)cc2)cc1,0.713 ± 0.11,–
O=C(C[C@H]1CC[C@@H]2[C@H](COC[C@H](O)CN2Cc2ccc(C(F)(F)F)cc2)O1)N1CCc2ccccc2C1,0.846 ± 0.011,–
O=C(C1CCOCC1)N1CC(=O)N2[C@H](C1)[C@H](c1ccc(C#CCc3ccccc3)cc1)[C@@H]2CO,1.09 ± 0.14,–
COc1ccccc1CN1C[C@@H](C)[C@H](OC)CN(C)C(=O)c2ccc(NC(=O)Nc3ccccc3OC)cc2OC[C@H]1C,–,0.855 ± 0.025
COc1cccc(S(=O)(=O)N2CCCCN3[C@H](C2)[C@H](c2ccc(C#CCC(C)C)cc2)[C@@H]3CO)c1,0.9833 ± 0.0041,–
COCC#Cc1ccc([C@@H]2[C@H](CO)N3C(=O)CN(C(=O)CN4CCOCC4)C[C@@H]23)cc1,1.02 ± 0.05,–
COc1ccc(cc1)S(=O)(=O)N1C[C@@]2(C1)CN([C@H](CO)c1c2c2ccc(OC)cc2n1C)C(=O)CN(C)C,0.841 ± 0.028,–
O=C(C1CCOCC1)N1[C@@H](CO)[C@@H](c2ccccc2)C12CN(Cc1cccc(Cl)c1)C2,1.103 ± 0.0018,–
CC(C)(C)[S@](=O)N1Cc2cc(C(=O)NCc3ccccn3)nc(-c3cccc(-c4ccccc4F)c3)c2[C@@H]1CCO,0.955 ± 0.08,–
O=C(Nc1cccc(Cl)c1)N1C[C@H]2[C@@H](c3ccccc31)[C@@H](CO)N2Cc1cccnc1,1.06 ± 0.092,–
Cc1cccc(-c2ccc([C@H]3[C@@H](CO)N4CCCCN(S(=O)(=O)c5ccccc5F)C[C@@H]34)cc2)c1,1 ± 0.044,–
COc1ccc(S(=O)(=O)Nc2ccc3c(c2)CC(=O)N([C@@H](C)CO)C[C@@H](C)[C@@H](CN(C)Cc2ccc(C(=O)Nc4ccccc4N)cc2)O3)cc1,0.844 ± 0.012,–
COc1ccc2c3c([C@H](CO)N(Cc4ccccc4Cl)C[C@]33CCN(CC3)C(=O)CC3CC3)n(C)c2c1,0.922 ± 0.014,–
Cc1ccc(S(=O)(=O)Nc2ccc3c(c2)CC(=O)N([C@H](C)CO)C[C@@H](C)[C@@H](CN(C)S(=O)(=O)c2ccccc2)O3)cc1,0.949 ± 0.021,–

SMILES,viability index [1],viability index [2]
CCCNC(=O)Nc1ccc2c(c1)OC[C@H](C)N(Cc1cncnc1)C[C@@H](C)[C@H](OC)CN(C)C2=O,0.989 ± 0.014,–
CCCC#Cc1ccc2c(c1)O[C@H](CN(C)Cc1ccccn1)[C@@H](C)CN([C@@H](C)CO)S2(=O)=O,1.02 ± 0.084,–
CC(C)(C)S(=O)N1Cc2cc(C(=O)NCc3ccc(Oc4ccccc4)cc3)nc(-c3cccc(-c4cccc(F)c4)c3)c2[C@@H]1CCO (some centres not stated),1.02 ± 0.034,–
C[C@@H]1CN([C@@H](C)CO)C(=O)c2cccc(NC(=O)NC3CCCCC3)c2O[C@@H]1CN(C)Cc1ccc(C(F)(F)F)cc1,0.813 ± 0.08,–
C[C@H](CO)N1C[C@H](C)[C@@H](CN(C)Cc2ccccc2)Oc2c(NC(=O)Cc3cn(C)c4ccccc34)cccc2C1=O,0.744 ± 0.038,–
O=S(=O)(c1cccc(F)c1)N1[C@@H]2CNC[C@H]1[C@H]2c1ccc(-c2ccccc2F)cc1,1.06 ± 0.051,–
COc1cccc(S(=O)(=O)N(C)C[C@H]2OCc3ccccc3-c3c(n(C)c4ccccc34)C(=O)N([C@@H](C)CO)C[C@H]2C)c1,0.833 ± 0.059,–
CO[C@H]1CN(C)C(=O)c2cc(NC(=O)c3cnccn3)ccc2OC[C@H](C)NC[C@H]1C,1.09 ± 0.041,–
COc1ccc2c3c([C@H](CO)N(C[C@]33CCN(CC3)C(=O)c3ccccc3)C(=O)c3ccccc3)n(C)c2c1,0.979 ± 0.13,–
CCC(=O)N1[C@H](CO)[C@H]2c3ccccc3N(S(=O)(=O)c3ccc(F)cc3)C[C@H]21,0.958 ± 0.067,–
COc1ccc(-c2ccc([C@H]3[C@H]4CNC[C@@H]3N4S(=O)(=O)c3cn(C)cn3)cc2)cc1,1.0563 ± 0.00097,–
COc1ccc(S(=O)(=O)Nc2ccc3c(c2)CC(=O)N([C@@H](C)CO)C[C@@H](C)[C@H](CN(C)C(=O)Nc2c(C)noc2C)O3)cc1,0.986 ± 0.019,–
C[C@H](CO)N1C[C@H](C)[C@@H](CN(C)S(=O)(=O)c2ccc([N+](=O)[O-])cc2)OCc2ccccc2-c2c(n(C)c3ccccc23)C1=O,0.896 ± 0.046,–
C/C=C/c1ccc([C@@H]2[C@@H](CO)N3C(=O)CN(S(=O)(=O)c4ccccc4)C[C@@H]23)cc1,0.777 ± 0.16,–
C/C=C/c1ccc([C@H]2[C@H]3CNC[C@@H]2N3S(=O)(=O)Cc2ccccc2)cc1,1.06 ± 0.047,–
C[C@@H]1CN([C@@H](C)CO)C(=O)c2ccccc2-c2ccccc2CO[C@H]1CN(C)C(=O)Nc1cccc(Cl)c1Cl,0.72 ± 0.16,–
C[C@@H]1CN([C@H](C)CO)S(=O)(=O)c2ccc(C#Cc3cccc(F)c3)cc2O[C@H]1CN(C)S(=O)(=O)c1cn(C)cn1,0.803 ± 0.052,–
C[C@@H]1CN([C@@H](C)CO)C(=O)c2c(c3ccccc3n2C)-c2ccccc2CO[C@H]1CN(C)Cc1cccc(C(F)(F)F)c1,0.932 ± 0.15,–
Cc1cccc(S(=O)(=O)N2CC[C@@H]3[C@@H](CO)Nc4ccc(-c5ccccc5F)cc4[C@@H]32)c1,1.18 ± 0.029,–
O=S(=O)(c1ccc(-c2ccccc2)cc1)N1C[C@@H]2N[C@H](C1)[C@@H]2c1ccc(-c2ccncc2)cc1,1.072 ± 0.0057,–
COc1ccc2c3c([C@@H](CO)N(Cc4ccccc4Cl)C[C@]33CCN(CC3)C(=O)CC3CC3)n(C)c2c1,0.939 ± 0.025,–
COc1cccc(-c2ccc3c(c2)[C@@H]2[C@@H](CCN2S(=O)(=O)c2cn(C)cn2)[C@@H](CO)N3)c1,0.97 ± 0.14,–
Cc1ccccc1-c1ccc([C@@H]2[C@H](CO)N3CCCCN(S(=O)(=O)Cc4ccccc4)C[C@@H]23)cc1,0.74 ± 0.039,–
